Records with an inconclusive call do not appear. Activity calls are given as the source filed them. Unless noted, calls follow the shape of the dose curve; as a rule, active = well fitted curve in the direction sought with a large enough effect; inconclusive = small, poorly fitted or top-dose-only effect, or another doubt; inactive = no such curve, though single readings can be large; an effect the other way counts as inactive or inconclusive.
Key:
[1] = system: Es-2; experiment: Primary qHTS to identify gynecologic anti-cancer compounds using libraries of approved drugs and bioactive compounds (AID 1345084); settings: Gynecologic cancer cell panel viability, ATPlite luminescence, 48 h; series mostly up to 57.5 µM; also: % is scaled to controls: 0 for no effect and ±100 for the full control effect; nearly all actives have a fitted effect of over 55% in size
Method in brief: (§1)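 Cytotoxicity screen measuring ATP content by luciferase luminescence. Each compound is applied at five concentrations for 48 h at 37 C with 5% CO2.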

[2] = system: HeLa; experiment: as above; settings: Gynecologic cancer cell panel viability, ATPlite luminescence, 48 h; series mostly up to 57.5 µM
Method in brief: as §1

[3] = system: Hek293T; experiment: as above; settings: Gynecologic cancer cell panel viability, ATPlite luminescence, 48 h, control line for the selectivity index; series mostly up to 57.5 µM
Method in brief: as §1

[4] = system: JEG-3; experiment: as above; settings: Gynecologic cancer cell panel viability, ATPlite luminescence, 48 h; series mostly up to 57.5 µM
Method in brief: as §1

[5] = system: OV90; experiment: as above; settings: Gynecologic cancer cell panel viability, ATPlite luminescence, 48 h; series mostly up to 57.5 µM
Method in brief: as §1

[6] = system: PA-1; experiment: as above; settings: Gynecologic cancer cell panel viability, ATPlite luminescence, 48 h; series mostly up to 57.5 µM
Method in brief: as §1

[7] = system: SKOV3; experiment: as above; settings: Gynecologic cancer cell panel viability, ATPlite luminescence, 48 h; series mostly up to 57.5 µM
Method in brief: as §1

[8] = system: Tov-21-G; experiment: as above; settings: Gynecologic cancer cell panel viability, ATPlite luminescence, 48 h; series mostly up to 57.5 µM
Method in brief: as §1

[9] = system: Tov112D; experiment: as above; settings: Gynecologic cancer cell panel viability, ATPlite luminescence, 48 h; series mostly up to 57.5 µM
Method in brief: as §1

[10] = Drug repurposing screens with cells derived from glioblastoma tumor samples (AID 1345199); settings: GBM patient neurospheres viability, ATP luminescence, 48 h; also: nearly all actives have a fitted effect of over 40% in size; also: potency is read from the fitted curve at half-maximal effect; as to activity, negative = cell killing: % is scaled to controls: 0 for no effect and ±100 for the full control effect
Method in brief: (§2)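 Four patient lines of CD133+ GBM neurospheres were screened at several concentrations; hits were retested in those lines plus three slower-growing GBM lines, using 48-hour treatment and ATP-based viability.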

[11] = system: astro; experiment: as above; settings: viability, ATP luminescence, 48 h; series mostly up to 45.9 µM
Method in brief: as §2

[12] = target: Nuclear receptor subfamily 1 group I member 2 (Rattus norvegicus) (UniProt Q9R1A7); experiment: qHTS assay for small molecule activators of the rat pregnane X receptor (rPXR) signaling pathway (AID 651751; call rule not given here; also: 0% is about no effect); settings: rPXR reporter cells, luciferase (One-Glo), 24 h
Nuclear receptor subfamily 1 group I member 2 (Rattus norvegicus), sequence (Q9R1A7 whole entry, looked up): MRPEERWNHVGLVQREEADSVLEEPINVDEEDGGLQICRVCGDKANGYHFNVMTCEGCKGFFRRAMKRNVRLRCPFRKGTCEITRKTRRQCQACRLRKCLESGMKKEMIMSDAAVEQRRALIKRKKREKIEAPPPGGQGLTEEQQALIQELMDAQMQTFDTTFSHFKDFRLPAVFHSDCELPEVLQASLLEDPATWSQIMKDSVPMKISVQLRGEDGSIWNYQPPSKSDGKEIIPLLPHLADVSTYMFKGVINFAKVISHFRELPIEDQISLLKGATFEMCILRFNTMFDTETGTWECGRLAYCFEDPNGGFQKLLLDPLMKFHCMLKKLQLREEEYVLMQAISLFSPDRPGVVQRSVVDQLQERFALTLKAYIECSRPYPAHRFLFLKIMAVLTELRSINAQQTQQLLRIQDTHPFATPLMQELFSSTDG

[13] = qHTS assay for small molecule activators of the human pregnane X receptor (PXR) signaling pathway (AID 720659; call rule not given here; also: 0% is about no effect)
[14] = at 45.9 µM (top of the series), tumour line B
[15] = at 45.9 µM (top of the series), tumour line D
[16] = at 46 µM (top of the series), tumour line A
[17] = at 46.1 µM (top of the series), tumour line C

CCCCCCCCCCCCCCCC(=O)O
inactive: Potency [1] | Potency [2] | Potency [3] | Potency [4] | Potency [5] | Potency [6] | Potency [7] | Potency [8] | Potency [9] | activity, negative = cell killing [10, 14] -2.37% | activity, negative = cell killing [10, 15] 1.78% | activity, negative = cell killing [10, 16] -27.9% | activity, negative = cell killing [10, 17] 2.94% | Potency [11] | max response [12] -0.866% | outcome [13]

C=C[C@H]1CN2CC[C@H]1C[C@@H]2[C@@H](O)c1ccnc2ccc(OC)cc12
active: Potency ([10]; tumour line A) 12.6 µM
inactive: Potency [1] | Potency [2] | Potency [3] | Potency [4] | Potency [5] | Potency [6] | Potency [7] | Potency [8] | Potency [9] | activity, negative = cell killing [10, 14] -7.35% | activity, negative = cell killing [10, 15] -6.69% | activity, negative = cell killing [10, 17] 11.9% | Potency [11]

NCCNC(=O)c1ccc(Cl)cn1
inactive: Potency [1] | Potency [2] | Potency [3] | Potency [4] | Potency [5] | Potency [6] | Potency [7] | Potency [8] | Potency [9] | activity, negative = cell killing [10, 14] -0.687% | activity, negative = cell killing [10, 15] -7.85% | activity, negative = cell killing [10, 16] -29.4% | activity, negative = cell killing [10, 17] -12.2% | Potency [11]

C[C@@H](O)[C@H]1C(=O)N2C(C(=O)O)=C(S[C@@H]3CN[C@H](CNS(N)(=O)=O)C3)[C@H](C)[C@H]12
inactive: Potency [1] | Potency [2] | Potency [3] | Potency [4] | Potency [5] | Potency [6] | Potency [7] | Potency [8] | Potency [9] | activity, negative = cell killing [10, 14] -1.99% | activity, negative = cell killing [10, 15] 1.38% | activity, negative = cell killing [10, 16] -14.9% | activity, negative = cell killing [10, 17] -16.7% | Potency [11]

CC(=O)NO
inactive: Potency [1] | Potency [2] | Potency [3] | Potency [4] | Potency [5] | Potency [6] | Potency [7] | Potency [8] | Potency [9] | activity, negative = cell killing [10, 14] -7.52% | activity, negative = cell killing [10, 15] -5.2% | activity, negative = cell killing [10, 16] -11.7% | activity, negative = cell killing [10, 17] 11.5% | Potency [11]

N=C(N)N1CCc2ccccc2C1
inactive: activity change, negative = cytotoxicity [1] -6.19% [at 6.55 µM] | activity change, negative = cytotoxicity [2] -13.2% [at 6.55 µM] | activity change, negative = cytotoxicity [3] 5.39% [at 6.55 µM] | activity change, negative = cytotoxicity [4] -0.277% [at 6.55 µM] | activity change, negative = cytotoxicity [5] 0.455% [at 6.55 µM] | activity change, negative = cytotoxicity [6] -0.819% [at 6.55 µM] | activity change, negative = cytotoxicity [7] -11.6% [at 6.55 µM] | activity change, negative = cytotoxicity [8] -1.06% [at 6.55 µM] | activity change, negative = cytotoxicity [9] -0.978% [at 6.55 µM] | activity, negative = cell killing [10, 14] -7.25% | activity, negative = cell killing [10, 15] 0.46% | activity, negative = cell killing [10, 16] -7.22% | activity, negative = cell killing [10, 17] -18.5% | Potency [11]

COc1ccc(S(=O)(=O)N2c3ccc(Cl)cc3[C@@](O)(c3ccccc3Cl)[C@H]2C(=O)N2CCC[C@@H]2C(N)=O)cc1OC
inactive: Potency [1] | Potency [2] | Potency [3] | Potency [4] | Potency [5] | Potency [6] | Potency [7] | Potency [8] | Potency [9] | activity, negative = cell killing [10, 14] -16.9% | activity, negative = cell killing [10, 15] -6.65% | activity, negative = cell killing [10, 17] -27% | Potency [11]

CCN(CC)CCNC(=O)COc1ccc(OC)cc1
inactive: Potency [1] | Potency [2] | Potency [3] | Potency [4] | Potency [5] | Potency [6] | Potency [7] | Potency [8] | Potency [9] | activity, negative = cell killing [10, 14] -17.2% | activity, negative = cell killing [10, 15] -10.2% | activity, negative = cell killing [10, 16] -59% | activity, negative = cell killing [10, 17] -17.2% | Potency [11]

COc1cc(C(=S)N2CCOCC2)ccc1O
inactive: Potency [1] | Potency [2] | Potency [3] | Potency [4] | Potency [5] | Potency [6] | Potency [7] | Potency [8] | Potency [9] | activity, negative = cell killing [10, 14] -7.92% | activity, negative = cell killing [10, 15] 6.32% | activity, negative = cell killing [10, 16] -27.5% | activity, negative = cell killing [10, 17] -22.1% | Potency [11]

OCc1ccccn1
inactive: Potency [1] | Potency [2] | Potency [3] | Potency [4] | Potency [5] | Potency [6] | Potency [7] | Potency [8] | Potency [9] | activity, negative = cell killing [10, 14] -0.907% | activity, negative = cell killing [10, 15] 14.9% | activity, negative = cell killing [10, 16] -24% | activity, negative = cell killing [10, 17] -5.53% | Potency [11]

O=C(O)CCC(=O)Nc1ccc(S(=O)(=O)Nc2nccs2)cc1
inactive: Potency [1] | Potency [2] | Potency [3] | Potency [4] | Potency [5] | Potency [6] | Potency [7] | Potency [8] | Potency [9] | activity, negative = cell killing ([10]; at 20 µM (top of the series), tumour line C) -5.75% | activity, negative = cell killing ([10]; at 21.2 µM (top of the series), tumour line B) 2.8% | activity, negative = cell killing ([10]; at 21.2 µM (top of the series), tumour line D) -10.2% | activity, negative = cell killing ([10]; at 21.3 µM (top of the series), tumour line A) -13.6% | Potency [11]

CCOc1cc(OCC)c(C(=O)CCC(=O)O)cc1OCC
inactive: Potency [1] | Potency [2] | Potency [3] | Potency [4] | Potency [5] | Potency [6] | Potency [7] | Potency [8] | Potency [9] | activity, negative = cell killing [10, 14] -2.96% | activity, negative = cell killing [10, 15] -2.05% | activity, negative = cell killing [10, 16] -23.5% | activity, negative = cell killing [10, 17] -10.2% | Potency [11]

CCNC(=O)NCc1cccc(Cl)c1
inactive: Potency [1] | Potency [2] | Potency [3] | Potency [4] | Potency [5] | Potency [6] | Potency [7] | Potency [8] | Potency [9] | activity, negative = cell killing [10, 14] -11.2% | activity, negative = cell killing [10, 15] -6.28% | activity, negative = cell killing [10, 16] -30% | activity, negative = cell killing [10, 17] -10.1% | Potency [11]

CCOc1ccccc1C(N)=O
inactive: Potency [1] | Potency [2] | Potency [3] | Potency [4] | Potency [5] | Potency [6] | Potency [7] | Potency [8] | Potency [9] | activity, negative = cell killing [10, 14] -5.35% | activity, negative = cell killing [10, 15] -0.0314% | activity, negative = cell killing [10, 16] -26.8% | activity, negative = cell killing [10, 17] -1.96% | Potency [11] | max response [12] 2.38% | outcome [13]

Reference: PubChem BioAssay (NCATS)
